Experimental data taken from PubChem BioAssay AID1159580 (chemical genetic matrix, 2015).
Several values for one entry are separate records, joined by “and”; a condition that tells them apart may be missing. Identical values can stand only once. About 2,000 (36%) of roughly 5,500 compounds were called active. Inconclusive results (about 18%) are left out. No stated cut-off is given here; in the data, active means normalized growth mostly below about 0.91 (no sharp cut-off); inconclusive means no clear call, values can overlap the other calls; inactive means mostly above about 0.92. The list shows a part of the results.

Assay: chemical genetic growth profiling, strain panel (AID 1159580);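 further: tested at 20 µM; growth read once vehicle control cultures reached saturation at 30 °C; 1 = growth at the plate median or of vehicle wells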
Details: S. cerevisiae deletion strains, growth OD

Measured: normalized growth

C[n+]1ccccc1/C=N/O
inactive: locus YAL013W, strain DEP1, stronger effect = lower value 1.01 | locus YAL021C, strain ccr4, stronger effect = lower value 0.99 | locus YAL026C, strain drs2, stronger effect = lower value 1.02 | locus YAL030W, strain snc1, stronger effect = lower value 1 | locus YBL061C, strain skt5, stronger effect = lower value 0.992 | locus YBR009C, strain hhf1, stronger effect = lower value 1.03 | locus YBR021W, strain FUR4, stronger effect = lower value 0.985 | locus YBR023C, strain chs3, stronger effect = lower value 0.995 | locus YBR171W, strain sec66, stronger effect = lower value 1 | locus YBR229C, strain ROT2, stronger effect = lower value 1.01 | locus YBR231C, strain swc5, stronger effect = lower value 1.02 | locus YBR279W, strain paf1, stronger effect = lower value 1.01 | locus YCL011C, strain gbp2, stronger effect = lower value 1.01 | locus YCL016C, strain dcc1, stronger effect = lower value 1.01 | locus YCL029C, strain bik1, stronger effect = lower value 1.01 | locus YCL069W, strain vba3, stronger effect = lower value 1 | locus YCR088W, strain abp1, stronger effect = lower value 1 | locus YDL005C, strain med2, stronger effect = lower value 0.986 | locus YDL035C, strain GPR1, stronger effect = lower value 1.01 | locus YDL040C, strain nat1, stronger effect = lower value 1.01 | locus YDL074C, strain BRE1, stronger effect = lower value 1 | locus YDL101C, strain DUN1, stronger effect = lower value 1.01 | locus YDL134C, strain PPH21, stronger effect = lower value 0.997 | locus YDL185W, strain tfp1, stronger effect = lower value 0.999 | locus YDL192W, strain arf1, stronger effect = lower value 1 | locus YDR001C, strain nth1, stronger effect = lower value 0.997 | locus YDR069C, strain doa4, stronger effect = lower value 1.02 | locus YDR101C, strain arx1, stronger effect = lower value 1 | locus YDR137W, strain rgp1, stronger effect = lower value 1.01 | locus YDR150W, strain NUM1, stronger effect = lower value 1.01 | locus YDR159W, strain sac3, stronger effect = lower value 0.967 | locus YDR162C, strain NBP2, stronger effect = lower value 1.01 | locus YDR195W, strain ref2 0.999 | locus YDR297W, strain sur2, stronger effect = lower value 1.01 | locus YDR318W, strain mcm21, stronger effect = lower value 0.994 | locus YDR334W, strain swr1, stronger effect = lower value 1 | locus YDR335W, strain msn5, stronger effect = lower value 1.01 | locus YDR388W, stronger effect = lower value 0.996 | locus YDR392W, strain spt3, stronger effect = lower value 0.918 | locus YDR502C, strain sam2, stronger effect = lower value 1 | locus YEL003W, strain gim4, stronger effect = lower value 1.01 | locus YEL037C, strain rad23, stronger effect = lower value 0.998 | locus YEL061C, strain CIN8 (second series), stronger effect = lower value 1.02 | locus YEL061C, strain CIN8, stronger effect = lower value 1.01 | locus YER015W, strain faa2, stronger effect = lower value 1.01 | locus YER016W, strain bim1, stronger effect = lower value 0.991 | locus YER110C, stronger effect = lower value 1.01 | locus YER111C, strain swi4, stronger effect = lower value 1 | locus YER155C, strain BEM2 (second series), stronger effect = lower value 1.02 | locus YER155C, strain BEM2, stronger effect = lower value 0.998 | locus YER167W, strain BCK2, stronger effect = lower value 1.01 | locus YFR010W, strain ubp6, stronger effect = lower value 1.02 | locus YGL078C, strain dbp3, stronger effect = lower value 1.02 | locus YGL086W, strain mad1, stronger effect = lower value 1.01 | locus YGL167C, strain pmr1, stronger effect = lower value 1.01 | locus YGL173C, strain kem1, stronger effect = lower value 0.991 | locus YGL227W, strain vid30, stronger effect = lower value 0.994 | locus YGL240W, strain doc1, stronger effect = lower value 0.993 | locus YGL248W, strain PDE1, stronger effect = lower value 1.01 | locus YGL253W, strain hxk2, stronger effect = lower value 1.02 | locus YGR078C, strain PAC10, stronger effect = lower value 1.01 | locus YGR135W, strain pre9, stronger effect = lower value 1.01 | locus YGR229C, strain SMI1, stronger effect = lower value 1.02 | locus YGR252W, strain gcn5, stronger effect = lower value 0.954 | locus YHR013C, strain ard1, stronger effect = lower value 0.982 | locus YHR027C, strain rpn1, stronger effect = lower value 1 | locus YHR030C, strain SLT2, stronger effect = lower value 1.01 and 1 | locus YHR079C, strain IRE1 (second series), stronger effect = lower value 0.995 | locus YHR079C, strain IRE1, stronger effect = lower value 0.997 | locus YHR094C, strain hxt1, stronger effect = lower value 1 | locus YHR129C, strain ARP1, stronger effect = lower value 1.01 | locus YHR142W, strain chs7, stronger effect = lower value 1.02 | locus YHR200W, strain rpn10, stronger effect = lower value 0.99 | locus YIL066C, strain RNR3, stronger effect = lower value 1.01 | locus YIL073C, strain SPO22, stronger effect = lower value 0.996 | locus YIL125W, strain kgd1, stronger effect = lower value 0.985 | locus YIR030C, strain dcg1, stronger effect = lower value 1.01 | locus YJL092W, strain hpr5, stronger effect = lower value 1.01 | locus YJL095W, strain BCK1 (second series), stronger effect = lower value 0.99 | locus YJL095W, strain BCK1, stronger effect = lower value 1.01 | locus YJL115W, strain asf1, stronger effect = lower value 1.01 | locus YJL129C, strain trk1, stronger effect = lower value 1.01 | locus YJL134W, strain LCB3, stronger effect = lower value 1.01 | locus YJL154C, strain vps35, stronger effect = lower value 1.02 | locus YJL164C, strain tpk1, stronger effect = lower value 1 | locus YJL166W, strain qcr8, stronger effect = lower value 1.01 | locus YJL168C, strain set2, stronger effect = lower value 0.995 | locus YJL187C, strain SWE1 (second series), stronger effect = lower value 1.01 | locus YJR043C, strain POL32, stronger effect = lower value 0.995
